Sampled rows, rich in hits. Any-hit rate of the full collection: about 2.1%.
ARNT-TACC3 inh: disruptors of human ARNT/TACC3 interaction | AID 623870 | inhibition, % at 9.99 µM | Q9Y6A5 | AlphaScreen His-ARNT PAS-B/GST-TACC3 binding, luminescence; TACC3 fragment carries E629A point mutation | 390,000 tested, 0.66% active;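 active = mean inhibition of replicates at least 50% and at least half of replicates each reaching 50%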;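 also: 0% = complete ARNT plus TACC3 wells and 100% = ARNT alone without TACC3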
PvdQ inh: P. aeruginosa PvdQ acylase inhibition; 340,000 tested, 0.063% active; inhibition, % at 10 µM; purified PvdQ acylase, fluorescence plate reader; in the data active = inhibition above about 30%, passing the limit was not always enough;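 also: 0% = vehicle neutral wells and 100% = reference inhibitor wells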
ERAP1 HTS inh: ERAP1 (human) enzyme inhibition | 340,000 tested, 0.15% active | recombinant ERAP1, Leu-AMC fluorescence, 60 min | inhibition, % at 10.7 µM;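 active = mean replicate inhibition of at least 30%, or all replicates individually reaching that 30% level; inactive = mean below 30% and not every replicate reaching it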;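 also: 0% = neutral control wells and 100% = L-leucinethiol positive control wells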
Target sequence (Q9NZ08 whole entry, looked up): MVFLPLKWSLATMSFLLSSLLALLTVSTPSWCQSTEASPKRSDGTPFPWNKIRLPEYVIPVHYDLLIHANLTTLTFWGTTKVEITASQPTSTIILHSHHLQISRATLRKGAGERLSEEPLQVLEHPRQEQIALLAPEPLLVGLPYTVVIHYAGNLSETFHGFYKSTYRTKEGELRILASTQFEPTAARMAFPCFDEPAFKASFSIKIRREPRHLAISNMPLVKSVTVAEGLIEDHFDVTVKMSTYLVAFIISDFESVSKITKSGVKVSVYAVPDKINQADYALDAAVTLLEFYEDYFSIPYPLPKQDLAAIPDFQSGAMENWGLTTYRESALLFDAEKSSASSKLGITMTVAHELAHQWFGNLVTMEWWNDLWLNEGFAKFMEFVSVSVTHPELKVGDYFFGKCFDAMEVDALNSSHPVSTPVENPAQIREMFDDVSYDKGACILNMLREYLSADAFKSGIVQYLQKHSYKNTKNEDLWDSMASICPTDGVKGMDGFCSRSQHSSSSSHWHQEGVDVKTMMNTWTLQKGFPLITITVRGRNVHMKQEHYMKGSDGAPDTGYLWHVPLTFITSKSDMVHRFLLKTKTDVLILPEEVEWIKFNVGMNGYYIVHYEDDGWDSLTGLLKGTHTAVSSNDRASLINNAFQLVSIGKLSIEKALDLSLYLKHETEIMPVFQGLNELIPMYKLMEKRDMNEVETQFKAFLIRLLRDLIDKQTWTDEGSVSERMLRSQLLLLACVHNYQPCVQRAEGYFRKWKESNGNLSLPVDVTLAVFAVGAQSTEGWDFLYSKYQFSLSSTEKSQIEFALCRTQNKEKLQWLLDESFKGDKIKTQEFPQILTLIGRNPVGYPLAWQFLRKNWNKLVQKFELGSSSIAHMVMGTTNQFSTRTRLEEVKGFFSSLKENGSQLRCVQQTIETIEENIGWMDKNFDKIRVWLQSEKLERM
CFTR F508del cor: correctors of CFTR F508del function in bronchial epithelial cells; CFBE cells, YFP halide quenching; stimulated with forskolin plus potentiator P3; % fluorescence drop versus neutral controls; activity (quench increase), % at 7.58 µM; 350,000 tested, 0.36% active;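 active = mean added fluorescence quench of at least 8% versus neutral control, with both replicates also reaching 8%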;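 also: cells transiently co-express mutant CFTR-F508del with the halide-sensitive YFP; corrector assay measuring rescue of mutant channel to the surface after 24 h compound exposure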
rRNA inh HTS: inhibitors of bacterial rRNA selective over humanized ribosomes. E. coli WT GFP vs humanized-ribosome RFP mutants, fluorescence, 24 h; hits give low values; DMSO median 0, no signal -100. GFP signal change (wild-type ribosome), % (no concentration beside the values). 350,000 tested, 1.6% active. AID 720706;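 active = significant combined selectivity score with lowered wild-type GFP, culture density cut under 30%, mutant RFP and density less affected; inactive = any of these conditions unmet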
Active calls of the source: *; nt = no result shown.

SMILES	ARNT-TACC3 inh	PvdQ inh	ERAP1 HTS inh	CFTR F508del cor	rRNA inh HTS
CCC(=O)N1CC[C@@H]2[C@@H](CO)Nc3ccc(-c4cccc(C#N)c4)cc3[C@@H]21	0	nt	nt	1	1
COc1ccc(NC(=O)Nc2ccccn2)cc1OC	-11	-13	nt	3	-8
Cc1cc(C)[n+]2[nH]c(N)c(N=Nc3ccccc3)c2n1	-2	3	5	-5	-28*
C[C@@H]1CN([C@H](C)CO)C(=O)c2cc(NS(=O)(=O)c3ccccc3)ccc2O[C@@H]1CN(C)S(=O)(=O)c1ccc(F)cc1	nt	nt	nt	-2	-1
O=C(COC(=O)c1ccc([N+](=O)[O-])o1)NC1CCCCC1	30	-11	1	2	0
C[C@@H]1CN([C@H](C)CO)C(=O)c2cc(NC(=O)Cn3cnnn3)ccc2O[C@@H]1CN(C)Cc1ccc(Oc2ccccc2)cc1	10	nt	-1	-3	-3
COc1ccc(C2=Nn3c(nnc3-c3ccccn3)SC2)cc1	82*	-1	4	0	-5
COc1ccccc1NC(=S)NNC(=O)c1nn(C)cc1Cl	57*	4	nt	nt	nt
CCOCCCNC(=S)N(CCCN(C)C)Cc1cc2cc3c(cc2[nH]c1=O)OCCO3	27*	0	3	-2	18
COC(=O)c1sc(-c2ccc(Cl)cc2)cc1NC(=O)CSCC(=O)O	9	15	14	-4	-42*
Cn1ccsc1=NC(=O)c1ccc(Cl)cc1	-3	-5	1	-2	-27*
COc1ccc(Nc2nc(C(=O)NCc3ccco3)cs2)cc1	-12	3	-3	-1	-44*
Cn1c(C(C(=O)NCC2CCCO2)N(CCc2ccccc2)C(=O)Cn2nnc3ccccc32)nc2ccccc21 (stereo not given)	0	-7	-2	1	-22*
CN1CCN(c2nc3ccccn3c(=O)c2C=O)CC1	-4	-5	nt	nt	nt
O=C(C[n+]1cc(-c2ccccc2)n2c1CCC2)Nc1nc(-c2ccccc2)cs1	9	-7	nt	nt	nt
CCNC(=O)C[C@@H]1CC[C@@H]2[C@H](COC[C@H](O)CN2C(=O)c2cccnc2)O1	1	nt	2	-1	6
Cc1cc(C)cc(NC(=S)N2CCN(C(=O)c3ccco3)CC2)c1	nt	4	-2	-1	8
COc1ccc(CC(=O)NCC2CCN(C(=O)C(=O)c3cc4ccccc4o3)CC2)cc1	nt	nt	-1	-2	3
COc1ccc(S(=O)(=O)N2CCN(CCOc3ccc(Br)cc3)CC2)cc1OC	-2	-12	-6	-1	1
CC(=O)N1[C@@H]2c3cccc(=O)n3C[C@@H]2[C@@H](CO)[C@@H]1C(=O)N1CCc2ccccc2C1	nt	nt	0	0	3
CC(C)NC(=O)C(=O)Nc1ccc2c(c1)N(S(=O)(=O)c1cccs1)CCC2	0	-18	-2	-1	-18*
CCc1ccc(-c2cc(C(=O)N/N=C/c3ccco3)[nH]n2)cc1	-1	-9	-2	-3	-20*
C=CCn1nc([N+](=O)[O-])nc1Sc1cccc2cccnc12	74*	-11	nt	nt	nt
C[C@H]1CN([C@@H](C)CO)S(=O)(=O)c2ccc(C#CC3CC3)cc2O[C@H]1CN(C)C(=O)c1cnccn1	7	nt	2	-4	-1
Nc1[nH]c(C(=O)c2ccccc2)c(-c2ccc(F)cc2)c1C(=O)NCCc1c[nH]c2ccccc12	nt	nt	-2	4	-29
CC(=O)Nc1sc(N/N=C/c2ccccc2)nc1-c1ccc(C)cc1	-5	-10	-4	-4	-4
CN(C)CCCC1Sc2ccccc2Sc2ccccc21 (stereo not given)	9	-15	6	3	-46*
COc1cccc(NC(C)(C)c2nnnn2-c2c(C)cccc2C)c1	3	-5	5	1	-24*
C/C(=N\Nc1ccc(S(=O)(=O)Nc2ccccc2)cc1[N+](=O)[O-])c1ccncc1	nt	nt	0	-1	24
CC12CCC(/C(=C/NNc3ccc([N+](=O)[O-])cc3[N+](=O)[O-])C1=O)C2(C)C (stereo not given)	nt	nt	4	-4	-23*

Bioassay records from PubChem BioAssay.
